The list is not random: actives were taken first. Their share in the collection is about 2.1%.
ARNT-TACC3 inh: disruptors of ARNT/TACC3 protein interaction, primary screen, biochemical, AlphaScreen, single concentration; Transforming acidic coiled-coil-containing protein 3 (Homo sapiens), Q9Y6A5; AlphaScreen His-ARNT PAS-B/GST-TACC3 binding, luminescence; TACC3 fragment carries E629A point mutation; inhibition, % at 9.99 µM; 0.66% of 390,000 active;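 active means mean inhibition of replicates at least 50% and at least half of replicates each reaching 50%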;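 further: 0% = complete ARNT plus TACC3 wells and 100% = ARNT alone without TACC3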
CASP6 VEID inh: human caspase-6 inhibitors, primary screen, biochemical, VEID-R110 fluorescence, single point, set 2; P55212; 0.53% of 350,000 active; inhibition, % at 12.5 µM; purified caspase-6, Z-VEID-R110 cleavage fluorescence;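 active means mean inhibition across replicates at least about 35%, with every replicate also reaching that limit, limit read from the data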;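 further: 0% = median of neutral control wells and 100% = no fluorescence left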
NSD2 inh: NSD2 histone methyltransferase inhibitors, primary screen, biochemical, AlphaScreen, single concentration, set 2. Histone-lysine N-methyltransferase NSD2 (Homo sapiens), O96028. NSD2 peptide methylation, 120 min. 0.54% of 310,000 active. AID 743445, 2014. inhibition, % at 12.5 µM; in the data active means inhibition above about 50%
Target sequence (O96028 whole entry, looked up): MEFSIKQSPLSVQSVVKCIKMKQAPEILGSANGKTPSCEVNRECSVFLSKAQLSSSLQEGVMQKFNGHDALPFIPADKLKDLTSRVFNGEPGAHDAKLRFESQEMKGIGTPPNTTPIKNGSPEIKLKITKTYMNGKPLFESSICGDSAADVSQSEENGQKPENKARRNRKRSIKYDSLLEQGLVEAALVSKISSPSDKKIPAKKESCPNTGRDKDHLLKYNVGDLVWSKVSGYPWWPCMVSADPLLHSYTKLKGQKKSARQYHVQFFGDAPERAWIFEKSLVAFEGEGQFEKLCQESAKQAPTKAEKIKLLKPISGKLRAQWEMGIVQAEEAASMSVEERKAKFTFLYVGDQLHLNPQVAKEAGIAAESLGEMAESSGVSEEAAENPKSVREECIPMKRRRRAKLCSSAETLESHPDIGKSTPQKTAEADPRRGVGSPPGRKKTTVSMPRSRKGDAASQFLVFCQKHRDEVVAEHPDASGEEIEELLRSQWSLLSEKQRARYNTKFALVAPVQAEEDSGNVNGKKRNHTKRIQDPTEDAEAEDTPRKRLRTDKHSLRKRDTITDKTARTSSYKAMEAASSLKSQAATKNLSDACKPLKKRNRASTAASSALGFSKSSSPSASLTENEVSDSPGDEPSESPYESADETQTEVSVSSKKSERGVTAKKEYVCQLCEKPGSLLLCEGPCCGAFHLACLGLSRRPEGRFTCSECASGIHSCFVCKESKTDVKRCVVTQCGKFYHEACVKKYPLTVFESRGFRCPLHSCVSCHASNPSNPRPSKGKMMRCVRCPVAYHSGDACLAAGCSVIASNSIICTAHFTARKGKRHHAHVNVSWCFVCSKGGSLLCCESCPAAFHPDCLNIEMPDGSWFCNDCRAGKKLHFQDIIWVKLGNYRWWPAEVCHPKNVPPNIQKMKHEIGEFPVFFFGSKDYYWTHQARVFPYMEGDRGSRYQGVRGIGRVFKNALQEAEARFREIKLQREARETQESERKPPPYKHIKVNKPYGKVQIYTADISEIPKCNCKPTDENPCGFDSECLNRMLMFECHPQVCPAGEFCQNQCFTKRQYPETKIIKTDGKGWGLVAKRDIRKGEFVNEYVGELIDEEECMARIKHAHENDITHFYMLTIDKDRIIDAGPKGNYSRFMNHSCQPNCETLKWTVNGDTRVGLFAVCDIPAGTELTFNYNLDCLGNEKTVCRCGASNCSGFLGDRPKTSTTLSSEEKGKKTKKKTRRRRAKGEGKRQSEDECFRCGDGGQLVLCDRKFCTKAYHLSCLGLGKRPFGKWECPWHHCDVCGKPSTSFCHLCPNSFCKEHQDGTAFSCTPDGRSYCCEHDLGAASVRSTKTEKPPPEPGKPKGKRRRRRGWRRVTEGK
PfHsp90 yeast 2: growth inhibition of PfHsp90-expressing yeast, primary screen, antimalarial PfHsp90 inhibitor project, S. cerevisiae, BacTiter-Glo luminescence, single point, set 2; 0.32% of 310,000 active; BacTiter-Glo ATP, 48 h; yeast lacking PDR1 and PDR3 efflux regulators; inhibition, % at 9.4 µM;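 active means every replicate shows inhibition above about 80%, whatever the replicate mean, limit read from the data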;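 further: 0% = DMSO neutral controls and 100% = 20 µM radicicol positive controls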
SIRT5 block: SIRT5 desuccinylase inhibitors, primary screen, biochemical, fluorescence imaging, single point, set 5. NAD-dependent protein deacylase sirtuin-5, mitochondrial (Homo sapiens), Q9NXA8. Purified SirT5, succinyl-peptide AMC, trypsin-coupled fluorescence. inhibition, % at 15 µM. 1.1% of 330,000 active. AID 652115, 2013; in the data active means inhibition above about 15%
AlphaScreen art: AlphaScreen signal interference with preloaded methylated product, dose response, artefact control for NSD2 inhibitor project, biochemical, cherry-picked samples. shares compounds with NSD2 inh. AlphaScreen artifact counterscreen, preloaded methylated H4 peptide. AC35, µM (highest dose often 10 µM), for the others: at the highest dose activity change, negative = signal loss. 9.4% of 1,500 active. AID 1053174, 2014; call rule not given here
* marks the source's active call; other numbers are inactive results; · = no result given.

SMILES	ARNT-TACC3 inh	CASP6 VEID inh	NSD2 inh	PfHsp90 yeast 2	SIRT5 block	AlphaScreen art
O=C(Nc1cccc(O)c1)c1ccc(Br)cc1	5	·	67*	2	·	0%
C/C=C/c1cccc(-c2nc(C(=O)N3CCN(C)CC3)cc3c2[C@H](CCO)N(C(=O)NC(C)C)C3)c1	·	2	·	·	-5	·
COc1ccc(-n2c(CN3CCN(C)CC3)nc3ccc([N+](=O)[O-])cc3c2=O)c(OC)c1	-8	-6	4	-9	-2	·
CCc1nnc(NC(=O)c2ccc3ccccc3n2)s1	31	-5	78*	-44	-2	-1%
N#Cc1c2nc3ccccc3nc2n2cc(NC(=O)c3ccc(F)cc3)ccc12	·	7	73*	3	2	-4%
O=C(C[C@H]1CC[C@@H]2[C@H](COC[C@H](O)CN2Cc2ccc3c(c2)OCO3)O1)Nc1ccc(-c2ccccc2)cc1	3	1	·	·	10	·
Cc1nnc(N/N=C/c2ccc(-c3ccccc3F)o2)n1N	29	5	85*	-23	1	-1%
O=C(/C=C/c1ccc(OCCCF)cc1)N1CCN(Cc2ccccc2)CC1	7	-4	70*	14	2	-2%
COc1ccc2c3c(n(C)c2c1)[C@H](CO)N(C(=O)CC1CC1)CC31CCN(C(=O)CC2CC2)CC1	·	0	·	·	3	·
Cc1nc2ccc(S(=O)(=O)N3CCCCC3)cc2s1	-7	2	51*	5	2	-1%
O=C(C[C@H]1CC[C@H](NC(=O)c2ccccc2)[C@H](CO)O1)NCc1ccncn1	-2	-2	·	·	-3	·
CN1c2ccc(Br)cc2[C@H]2[C@H](CCN2C(=O)C2CCCCC2)[C@H]1CO	-9	-1	·	·	1	·
C/C=C/c1ccc([C@@H]2[C@@H](CO)N(Cc3cccc(F)c3)C23CN(C(C)=O)C3)cc1	·	-1	·	·	1	·
CCn1c(SCC(=O)N2CCCCC2)nc2c1c(=O)n(C)c(=O)n2C	0	1	69*	13	3	-1%
C[C@H]1CCCCO[C@@H](CN(C)S(=O)(=O)c2cn(C)cn2)[C@@H](C)CN([C@@H](C)CO)C(=O)c2cc(NS(=O)(=O)c3ccc(Cl)cc3)ccc2O1	-9	1	·	·	4	·
CN1CCN(C(=O)C[C@@H]2C[C@H]3c4cc(NC(=O)Nc5ccc(F)cc5)ccc4O[C@H]3[C@@H](CO)O2)CC1	0	3	·	·	0	·
CC(=NO)c1cc(Br)c2cccc3c2c1CC3	·	0	66*	·	·	-3%
O=S(=O)(N[C@H]1CC[C@@H](CCn2cc(-c3cccc(F)c3)nn2)O[C@@H]1CO)c1ccccc1	-2	0	·	·	-6	·
O=C1NC2=C(CCc3ccccc32)C(c2ccccc2)N1 (stereo unspecified)	-6	-3	93*	2	-6	-2%
COc1ccc2c3c([nH]c2c1)[C@H](CO)N(Cc1ccccn1)CC31CN(C(=O)c2ccccn2)C1	·	·	·	·	-5	·
CCCC#Cc1cnc2c(c1)C(=O)N([C@H](C)CO)C[C@H](C)[C@H](CN(C)S(C)(=O)=O)O2	-6	-2	·	·	0	·
COCc1cn(CC[C@H]2CC[C@@H](NC(=O)c3ccccc3)[C@@H](CO)O2)nn1	-15	-2	·	·	-3	·
COc1cccc(NCc2cc3c(C(C)(C)C)nn(-c4ccccc4)c3[nH]c2=O)c1	-1	·	7	44	·	·
Cc1c(C(=O)N2CCN(c3ccc(F)cc3)CC2)sc2ncnc(N3CCN(c4ccccn4)CC3)c12	4	1	59*	-13	-4	-6%
Cc1ccc(C(=O)Nc2ccc(Cl)cc2C(F)(F)F)c(Cl)c1	6	3	188*	-9	1	1%
SMILES	ARNT-TACC3 inh	CASP6 VEID inh	NSD2 inh	PfHsp90 yeast 2	SIRT5 block	AlphaScreen art
O=S(=O)(c1ccc(F)cc1)N1CCCCN2[C@H](CO)[C@@H](c3ccc(C#CC4CC4)cc3)[C@H]2C1	2	0	·	·	13	·
O=C(CCN1C(=O)/C(=C\c2ccco2)SC1=S)Nc1ccc(C(=O)O)c(O)c1	13	73*	111*	-3	57*	-17%
COc1cc2ccnc(C=O)c2cc1OC	·	·	0	·	·	·
Cn1c(=O)[nH]c(=O)c2c1nc(N/N=C/c1ccncc1)n2Cc1ccc(F)cc1	·	0	62*	·	-2	-2%
CCN(CC)CCOc1ccc(C=NNc2nc3c([nH]2)c(=O)n(C)c(=O)n3C)cc1	-2	-9	51*	8	·	-4%
COc1cc(OC)c(C(=O)OC(C)C(=O)NCc2ccc3c(c2)OCO3)cc1OC (stereo unspecified)	-2	2	76*	27	0	-4%
COc1cccc(S(=O)(=O)Nc2ccc3c(c2)[C@@H]2C[C@@H](CC(=O)NC4CCCCC4)O[C@@H](CO)[C@@H]2O3)c1	14	-5	·	·	1	·
COc1cccc(CNc2cccc3cccnc23)c1O	23	·	50*	-13	·	-5%
CCN(CC)c1ccc(NC(=O)COC(=O)c2ccc3ccccc3n2)cc1	3	·	107*	20	·	-10%
CCOC(=O)C1=C(C)N=c2s/c(=C/c3cccc([N+](=O)[O-])c3O)c(=O)n2C1c1ccccc1 (stereo unspecified)	60*	17	63*	11	12	8.7µM*
O=C(Nc1ccccc1)OCCCCOC(=O)Nc1ccccc1	-4	-2	55*	·	-9	-2%
Oc1ccc(NCc2cccc(OCc3ccc(F)cc3)c2)cc1	4	38*	59*	2	-1	-5%
O=C(C[C@H]1C=C[C@@H](NC(=O)Cc2ccccn2)[C@@H](CO)O1)NCCCN1CCOCC1	-1	-2	·	·	4	·
COc1cc2c(cc1OC)-c1cc(Nc3ccccc3)nc(=O)n1CC2	26	-4	-2	-23	0	·
CN1C(=O)c2cc(NC(=O)Nc3ccccc3)ccc2OC[C@@H]2O[C@H](CC(=O)NC3CCC3)CC[C@@H]21	15	0	·	·	-5	·
CCOC(=O)C(=Cc1ccc(N(C)C)cc1)C(=O)c1ccccc1	·	0	1	·	-2	·
O=C(N/N=C1\C/C(=N\NC(=O)c2ccncc2)c2ccccc21)c1ccncc1	67*	90*	108*	-33	0	-2%
CCOC(=O)c1sc2nc(C)nc(NC3CCC(O)CC3)c2c1C (stereo unspecified)	-3	3	91*	-5	-9	-5%
Fc1ccc(NC(=S)Nc2ccc3nccnc3c2)cc1	64*	15	105*	-4	-2	-3%
CNCCCOc1cccc(OC(C)C)c1	·	·	92*	6	·	-3%

Screens from PubChem.
